From PubChem BioAssay (NCI)
About 79,000 compounds went through this panel and 15% of them were active in at least one assay; those are over-represented in the sample as a whole. A number with no mark means an inactive call. Activity calls are given as the source filed them. Cut-off read from the data, not from the text of the source: active = growth inhibition above about 70%; inactive = the rest.

How the values were obtained:
[1] = NCI Yeast Anticancer Drug Screen. Data for the mec2-1 strain (AID 157); conditions: S. cerevisiae mec2-1 strain, stronger effect = higher value
Summary of the method: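 Yeast mec2-1 mutant treated with compound. Readout: growth inhibition vs vehicle controls.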

[2] = NCI Yeast Anticancer Drug Screen. Data for the rad14 strain (AID 159);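 note: 0% = growth of vehicle-treated control cultures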; conditions: S. cerevisiae rad14 strain growth inhibition, stronger effect = higher value
Summary of the method: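 Here, inhibition of yeast growth was measured after compound exposure, using a strain with a genetic defect in DNA damage repair and vehicle-treated cultures as the reference.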

[3] = NCI Yeast Anticancer Drug Screen. Data for the sgs1 mgt1 strain (AID 161);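 note: 0% = growth of cultures given vehicle only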; conditions: S. cerevisiae sgs1 mgt1 strain, stronger effect = higher value
Summary of the method: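 Inhibition of yeast growth, normalised to vehicle-treated controls, is reported for a strain bearing genetic alterations in DNA damage repair.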

[4] = NCI Yeast Anticancer Drug Screen. Data for the CLN2oe strain (AID 163);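 note: 0% = growth of vehicle-only control cultures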; conditions: S. cerevisiae CLN2oe strain, stronger effect = higher value
Summary of the method: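 Read-out: yeast growth inhibition, expressed relative to vehicle-only controls. The strain bears an engineered cell-cycle alteration.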

[5] = NCI Yeast Anticancer Drug Screen. Data for the cln2 rad14 strain (AID 165);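 note: 0% = growth equal to vehicle treated cultures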; conditions: S. cerevisiae cln2 rad14 strain, stronger effect = higher value
Summary of the method: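 cln2 rad14 yeast strain; compound exposure; growth inhibition read vs vehicle controls.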

[6] = NCI Yeast Anticancer Drug Screen. Data for the bub3 strain (AID 167); conditions: S. cerevisiae bub3 mutant strain, stronger effect = higher value
Summary of the method: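 Whole-cell yeast assay. The mutant strain was incubated with compounds, and growth inhibition was determined by comparison with vehicle-treated cells.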

[7] = NCI Yeast Anticancer Drug Screen. Data for the wt2 strain (AID 169);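 note: 0% = growth of vehicle-treated yeast cultures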; conditions: S. cerevisiae wt2 strain growth inhibition, stronger effect = higher value
Summary of the method: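 Read-out: growth inhibition versus vehicle-treated control cultures after compound exposure of the yeast strain.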

[8] = NCI Yeast Anticancer Drug Screen. Data for the mlh1 strain (AID 171);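 note: 0% = growth of vehicle-treated control cultures of the same strain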; conditions: S. cerevisiae mlh1 strain growth inhibition, stronger effect = higher value
Summary of the method: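 Read-out: growth inhibition versus vehicle controls. Strain: engineered yeast with a defined DNA repair or cell cycle defect, compound-treated.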

[9] = NCI Yeast Anticancer Drug Screen. Data for the sgs1 strain (AID 173);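 note: 0% = growth of vehicle-only control cultures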; conditions: S. cerevisiae sgs1 mutant, stronger effect = higher value
Summary of the method: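 Read-out: yeast growth inhibition relative to vehicle controls, following compound exposure of a strain with a defined DNA repair/cell cycle alteration.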

[10] = NCI Yeast Anticancer Drug Screen. Data for the mlh1 rad18 strain (AID 175); conditions: S. cerevisiae mlh1 rad18 strain growth inhibition, stronger effect = higher value
Summary of the method: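 Yeast w/ defined DNA-repair lesions; compound exposure; growth vs vehicle controls → % inhibition.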

[11] = NCI Yeast Anticancer Drug Screen. Data for the rad18 strain (AID 177); conditions: S. cerevisiae rad18 mutant growth inhibition, stronger effect = higher value
Summary of the method: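 Readout: growth inhibition vs vehicle controls. Cells: genetically altered yeast strain, DNA repair defect.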

[12] = at 5.0 µM (retest, dose inferred, filed as 0.5)
[13] = at 50.0 µM (retest, dose inferred, filed as 5.0)

For `Cn1c(=O)c2c(nc(N)n2C2OC(CO)C(O)C2O)n(C)c1=O` (stereo not drawn), which growth inhibition [1, 12] is on record?
The growth inhibition was -2%.

And the growth inhibition ([1]; at 11.0 µM)?
The growth inhibition was 1%.

What about the growth inhibition ([1]; at 33.0 µM) of the same molecule?
Its growth inhibition is -3%.

What about the growth inhibition [1, 13] of the same molecule?
The growth inhibition was -19%.

And the growth inhibition ([1]; at 50.0 µM)?
Its growth inhibition is 92% (active).

What about the growth inhibition ([1]; at 100.0 µM) of the same molecule?
The growth inhibition was -2%.

What about the growth inhibition ([2]; at 1.2 µM) of the same molecule?
Its growth inhibition is -4%.

What about the growth inhibition ([2]; at 3.7 µM) of the same molecule?
Its growth inhibition is -4%.

What about the growth inhibition ([2]; at 11.0 µM) of the same molecule?
Its growth inhibition is -6%.

And the growth inhibition ([2]; at 33.0 µM)?
The growth inhibition was -7%.

What about the growth inhibition ([2]; at 100.0 µM) of the same molecule?
Its growth inhibition is 0%.

What about the growth inhibition [3, 12] of the same molecule?
The growth inhibition was -17%.

And the growth inhibition [3, 13]?
The growth inhibition was 20%.

And the growth inhibition ([3]; at 50.0 µM)?
Its growth inhibition is 85.3% (active).

What about the growth inhibition ([4]; at 1.2 µM) of the same molecule?
Its growth inhibition is 1%.

What about the growth inhibition ([4]; at 3.7 µM) of the same molecule?
Its growth inhibition is -3%.

What about the growth inhibition ([4]; at 11.0 µM) of the same molecule?
The growth inhibition was 3%.

What about the growth inhibition ([4]; at 33.0 µM) of the same molecule?
Its growth inhibition is 3%.

What about the growth inhibition ([4]; at 100.0 µM) of the same molecule?
Its growth inhibition is 10%.

What about the growth inhibition [5, 12] of the same molecule?
Its growth inhibition is -9%.

And the growth inhibition [5, 13]?
Its growth inhibition is 50%.

And the growth inhibition ([5]; at 50.0 µM)?
Its growth inhibition is 88.6% (active).

What about the growth inhibition ([6]; at 1.2 µM) of the same molecule?
Its growth inhibition is 0%.

And the growth inhibition ([6]; at 3.7 µM)?
The growth inhibition was 3%.

What about the growth inhibition [6, 12] of the same molecule?
Its growth inhibition is -19%.

What about the growth inhibition ([6]; at 11.0 µM) of the same molecule?
Its growth inhibition is 12%.

What about the growth inhibition ([6]; at 33.0 µM) of the same molecule?
Its growth inhibition is 15%.

And the growth inhibition [6, 13]?
The growth inhibition was 18%.

And the growth inhibition ([6]; at 50.0 µM)?
The growth inhibition was 89% (active).

And the growth inhibition ([6]; at 100.0 µM)?
The growth inhibition was 15%.

And the growth inhibition ([7]; at 1.2 µM)?
Its growth inhibition is -4%.

What about the growth inhibition ([7]; at 3.7 µM) of the same molecule?
The growth inhibition was -4%.

What about the growth inhibition ([7]; at 11.0 µM) of the same molecule?
The growth inhibition was -4%.

What about the growth inhibition ([7]; at 33.0 µM) of the same molecule?
The growth inhibition was -2%.

What about the growth inhibition ([7]; at 100.0 µM) of the same molecule?
Its growth inhibition is 0%.

And the growth inhibition ([8]; at 1.2 µM)?
Its growth inhibition is -1%.

What about the growth inhibition ([8]; at 3.7 µM) of the same molecule?
The growth inhibition was -7%.

And the growth inhibition ([8]; at 11.0 µM)?
The growth inhibition was -1%.

What about the growth inhibition ([8]; at 33.0 µM) of the same molecule?
The growth inhibition was 3%.

And the growth inhibition ([8]; at 100.0 µM)?
The growth inhibition was -1%.

And the growth inhibition ([9]; at 1.2 µM)?
Its growth inhibition is -1%.

And the growth inhibition ([9]; at 3.7 µM)?
The growth inhibition was -1%.

What about the growth inhibition ([9]; at 11.0 µM) of the same molecule?
The growth inhibition was -1%.

What about the growth inhibition ([9]; at 33.0 µM) of the same molecule?
The growth inhibition was -2%.

What about the growth inhibition ([9]; at 100.0 µM) of the same molecule?
Its growth inhibition is 1%.

And the growth inhibition [10, 12]?
The growth inhibition was 2%.

What about the growth inhibition [10, 13] of the same molecule?
Its growth inhibition is 37%.

What about the growth inhibition ([10]; at 50.0 µM) of the same molecule?
Its growth inhibition is 83.8% (active).

What about the growth inhibition ([11]; at 1.2 µM) of the same molecule?
Its growth inhibition is -1%.

What about the growth inhibition ([11]; at 3.7 µM) of the same molecule?
Its growth inhibition is 2%.

What about the growth inhibition ([11]; at 11.0 µM) of the same molecule?
The growth inhibition was -1%.

What about the growth inhibition ([11]; at 33.0 µM) of the same molecule?
The growth inhibition was -2%.

And the growth inhibition ([11]; at 100.0 µM)?
Its growth inhibition is -2%.
